Experimental data as given in PubChem BioAssay (EPA / NIEHS).
Inconclusive results are not listed. The source made the active and inactive calls. The calls were made as follows: active = hit-call score of the fitted dose curve at least 0.9, where 1 is the maximum; inconclusive = response in the unintended direction; inactive = score below 0.9.

Assay: TOX21_p53_BLA_p3_viability: Viability Assessment in the Tox21 HCT-116 p53 Agonism Beta-lactamase Assay, Phase 3 (AID 2283593);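 also: cells exposed to compound for 16 h before reading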
Text: TOX21_p53_BLA_p3 is a cell-based, single-readout assay that uses HCT116, a human intestinal cell line, […] in a 1536-well plate.TOX21_p53_BLA_p3_viability is an assay readout measuring cellular ATP content and detected with CellTiter-Glo Luciferase-coupled ATP quantitation.TOX21_p53_BLA_p3_viability used a type of viability reporter where loss-of-signal activity can be used to understand changes in the cell viability. Furthermore, this assay endpoint can be referred to as a secondary readout, because this assay has produced multiple assay endpoints where this one serves a viability function. To generalize the intended target to other relatable targets, this assay endpoint is annotated to the cell cycle intended target family, where the subfamily is cytotoxicity.
Thawing Method: Place 14 mL of pre-warmed thaw medium into a 15 mL of conical tub. Remove the vial of cells to be thawed from liquid nitrogen and thaw rapidly by placing at 37C in a water bath with gentle agitation for 1-2 minutes. Decontaminate the vial by wiping with 70% ethanol before opening in a biological safety cabinet. Transfer the vial contents drop-wise into 14 mL of thaw medium in a sterile 15-mL conical tub. Centrifuge cells at 900 rpm for 4 minutes and resuspend in thaw medium. Transfer contents to the T75 tissue culture flask containing Thaw Medium and place flask in a humidified 37C/5% CO2 incubator. Switch to growth medium at first passage.Propagation Method: Aspirate medium, rinse once in DPBS, add 0.25% Trypsin/EDTA and swirl to coat the cell evenly. Add an equal volume of Growth Medium to inactivate Trypsin after 2-3 minutes incubation at 37C. Centrifuge cells at 900 rpm for 4 minutes and resuspend in growth medium. Cell should be passage or fed at least twice a week.Assay Protocol: Harvest cells from culture in growth medium and resuspend in assay medium. 2.2 Dispense 4000 cells/5 uL/well into 1536-well black/clear bottom plates using a Multidrop dispenser. After the cells were incubated at 37C for 5 hours, 23 nL of compounds dissolved in DMSO were transferred to the assay plate by a PinTool resulting in a 217-fold dilution. Incubate the plates for 16 hours at 37C, 5% CO2. Add 1 uL of 6X LiveBLAzer FRET B/G (CCF4-AM) Substrate Mixture to each well using a BioRAPTR dispenser and incubate the plates at room temperature for 2 hours. Measure fluorescence intensity at 460 and 530 nm emission and 405 nm excitation by an Envision detector. Data is expressed as the ratio of 460nm/530nm emissions. Add 4 uL of Cell-titer Glo to each well using BioRAPTR and incubate the plates at room temperature for […]. For cell viability readout that measures cytotoxicity, 4 ul/well of CellTiter-Glo reagent was added into the assay plates using a Flying Reagent Dispenser. After 30 min incubation at room temperature, the luminescence intensity in the plates was measured using a ViewLux plate reader.
With `IC(I)=C(I)I` the outcome was “inactive”. In the case of `C[N+](C)(C)CCCl`, the outcome is reported as “inactive”. For `CN1C[C@H](C(=O)N[C@]2(C)O[C@@]3(O)[C@@H]4CCCN4C(=O)[C@H](Cc4ccccc4)N3C2=O)C=C2c3cccc4[nH]cc(c34)C[C@H]21`, the outcome was “inactive”. For `O=[N+]([O-])O[C@H]1CO[C@H]2[C@@H]1OC[C@H]2O[N+](=O)[O-]`, the outcome was “inactive”. With `ClC(Cl)(Cl)Cl` the outcome was “inactive”. With `COc1ccc2c(c1OC)C(=O)O[C@H]2[C@@H]1c2cc3c(cc2CCN1C)OCO3` the outcome was “inactive”. For `COC(C)(C)CCCC(C)C/C=C/C(C)=C/C(=O)OC(C)C` (stereo not given), the outcome was “inactive”. With `Oc1ccc(Cl)c(Cl)c1` the outcome was “inactive”. In the case of `CCCCCCI`, the outcome is reported as “inactive”. With `O=C(NCc1cccnc1)Nc1ccc([N+](=O)[O-])cc1` the outcome was “inactive”. In the case of `CC(Oc1ccc(Oc2ncc(C(F)(F)F)cc2Cl)cc1)C(=O)O` (stereo not given), the outcome is reported as “inactive”. In the case of `CCOC(=O)C1OC1(C)c1ccccc1` (stereo not given), the outcome is reported as “inactive”. In the case of `N#CCCSCCC#N`, the outcome is reported as “inactive”. For `O=C/C=C/c1ccco1`, the outcome was “inactive”. In the case of `C[C@H]1CC[C@]2(NC1)O[C@H]1C[C@H]3[C@@H]4CC[C@H]5C[C@@H](O[C@@H]6O[C@H](CO)[C@H](O[C@@H]7O[C@H](CO)[C@@H](O)[C@H](O[C@@H]8OC[C@@H](O)[C@H](O)[C@H]8O)[C@H]7O[C@@H]7O[C@H](CO)[C@@H](O)[C@H](O)[C@H]7O)[C@H](O)[C@H]6O)CC[C@]5(C)[C@H]4CC[C@]3(C)[C@H]1[C@@H]2C`, the AC50 is reported as 5.23 µM (active). In the case of `COC1=CC(=O)O[C@@H](/C=C/c2ccc3c(c2)OCO3)C1`, the outcome is reported as “inactive”. For `CC(C)NC(C)C`, the outcome was “inactive”. In the case of `O=c1[nH]c(Cl)c(Cl)cc1Cl`, the outcome is reported as “inactive”. With `CCOC(=O)c1cn2nc(OP(=S)(OCC)OCC)cc2nc1C` the outcome was “inactive”. For `CC(C)CCCCCCCOP(=O)(Oc1ccccc1)Oc1ccccc1`, the outcome was “inactive”. With `Cc1cc(Cl)ccc1N=CN(C)C` the outcome was “inactive”. With `CN[C@]1(c2ccccc2Cl)CCCCC1=O` the outcome was “inactive”. For `CC(Cc1ccc(C(C)(C)C)cc1)CN1C[C@@H](C)O[C@@H](C)C1` (stereo not given in full), the AC50 was 46.1 µM (active). In the case of `CC(=O)OC1CN2CCC1CC2` (stereo not given), the outcome is reported as “inactive”. With `C[C@]12CC[C@H](O)C[C@H]1CC[C@@H]1[C@@H]2CC[C@]2(C)[C@@H](c3ccc(=O)oc3)C[C@H]3O[C@]132` the AC50 was 0.978 µM (active). For `CN1C(=O)[C@@H](NC(=O)c2cc3ccccc3[nH]2)N=C(c2ccccc2)c2ccccc21`, the outcome was “inactive”. In the case of `O=[N+]([O-])c1ccc(Cl)cc1`, the outcome is reported as “inactive”. In the case of `CCCCN=C=O`, the outcome is reported as “inactive”. With `ClC=CCCl` the outcome was “inactive”. In the case of `ClCOCCl`, the outcome is reported as “inactive”. With `C[C@]12CC[C@H]3[C@@H](CCC4=C(Cl)C(=O)CC[C@@]43C)[C@@H]1CC[C@@H]2O` the outcome was “inactive”. For `COC(=O)COc1ccc(Cl)cc1Cl`, the outcome was “inactive”. For `C1CCNCC1`, the outcome was “inactive”. With `C=CC(=O)OCCO` the outcome was “inactive”. In the case of `c1ccc2cc3c(cc2c1)-c1cccc2cccc-3c12`, the outcome is reported as “inactive”. For `O=NN1CCNCC1`, the outcome was “inactive”. With `Cn1cc(C2=C(c3cn(C4CCN(Cc5ccccn5)CC4)c4ccccc34)C(=O)NC2=O)c2ccccc21` the outcome was “inactive”. With `CCOP(=S)(OCC)Oc1cc(Cl)c(Br)cc1Cl` the outcome was “inactive”. In the case of `CCCCC(CC)COC(=O)OOC(C)(C)C` (stereo not given), the outcome is reported as “inactive”. With `CCOC(=O)CBr` the outcome was “inactive”.
